# From PubChem BioAssay (EPA / NIEHS)
# Results filed as inconclusive are left out. A structure can be active in one record and inactive in another. Activity calls are given as the source filed them. How the source made its calls: active means hit-call score of the fitted dose curve at least 0.9, where 1 is the maximum; inconclusive means response in the unintended direction; inactive means score below 0.9.
# Assays:
# [1] = biological target: Luciferin 4-monooxygenase (Photinus pyralis) (UniProt P08659); assay: CCTE_Simmons_QuantiLum_inhib_2: CCTE's Firefly Luciferase Inhibition Assay, Simmons Lab (AID 2283767);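 on AC50: potency for inhibitors that lower luciferase luminescence relative to DMSO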
# Luciferin 4-monooxygenase (Photinus pyralis), sequence (P08659 whole entry, looked up): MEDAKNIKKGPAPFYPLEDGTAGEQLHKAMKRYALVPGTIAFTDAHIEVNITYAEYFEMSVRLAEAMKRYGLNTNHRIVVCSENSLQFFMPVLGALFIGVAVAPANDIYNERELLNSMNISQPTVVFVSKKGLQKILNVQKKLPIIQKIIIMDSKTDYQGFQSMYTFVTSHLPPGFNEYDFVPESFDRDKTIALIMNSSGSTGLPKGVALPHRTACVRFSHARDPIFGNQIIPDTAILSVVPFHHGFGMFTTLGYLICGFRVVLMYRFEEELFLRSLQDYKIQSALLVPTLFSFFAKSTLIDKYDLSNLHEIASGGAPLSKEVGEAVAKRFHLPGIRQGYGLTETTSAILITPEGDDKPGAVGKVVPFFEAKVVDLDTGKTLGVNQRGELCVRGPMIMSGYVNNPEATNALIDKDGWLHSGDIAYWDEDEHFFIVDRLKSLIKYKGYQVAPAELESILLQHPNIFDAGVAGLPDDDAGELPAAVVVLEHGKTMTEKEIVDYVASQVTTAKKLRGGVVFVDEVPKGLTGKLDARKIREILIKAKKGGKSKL
# Method in brief: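 Eight-point titrations of each chemical, 5 nM–87.5 uM final in 0.5% DMSO, were run in three biological replicates against recombinant luciferase for 30 min at 37C. Bioluminescence signal loss, read on reagent injection, gave the inhibition endpoint.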
# [2] = ACEA_AR_agonist_AUC_viability: ACEA Biosciences xCELLigence Real-Time Cell Analysis on Androgen Receptor Agonism for Viability (AID 2283775);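 on AC50: viability read 80 hours after compound addition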
# Method in brief: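 Viability endpoint from xCELLigence impedance in 22Rv1 prostate cells at 80 h. Eight-point series, 100 uM maximum final.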
# [3] = ACEA_AR_antagonist_AUC_viability: ACEA Biosciences xCELLigence Real-Time Cell Analysis on Androgen Receptor Antagonism for Viability (AID 2283776);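 further: area under impedance growth curve at 80 h after dosing as viability; hits lower the growth signal relative to DMSO meaning cytotoxicity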
# Method in brief: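 22Rv1 human prostate cancer cells were seeded on electrode plates, monitored overnight, then exposed to eight 1:4 dilutions from 100 uM final. Impedance-based growth kinetics at 80 h gave an AUC viability endpoint normalized to DMSO.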
# [4] = biological target: zebrafish Estrogen Receptor (ESR1), esr1 (gene 259252) (UniProt P57717); assay: ATG_zfER1_XSP1: Attagene TRANS-FACTORIAL Multi-Species (XSP1) HepG2 Assay for zebrafish Estrogen Receptor (ESR1) (AID 2283772)
# zebrafish Estrogen Receptor (ESR1), esr1 (gene 259252), sequence (P57717 whole entry, looked up, the tested form may be a part): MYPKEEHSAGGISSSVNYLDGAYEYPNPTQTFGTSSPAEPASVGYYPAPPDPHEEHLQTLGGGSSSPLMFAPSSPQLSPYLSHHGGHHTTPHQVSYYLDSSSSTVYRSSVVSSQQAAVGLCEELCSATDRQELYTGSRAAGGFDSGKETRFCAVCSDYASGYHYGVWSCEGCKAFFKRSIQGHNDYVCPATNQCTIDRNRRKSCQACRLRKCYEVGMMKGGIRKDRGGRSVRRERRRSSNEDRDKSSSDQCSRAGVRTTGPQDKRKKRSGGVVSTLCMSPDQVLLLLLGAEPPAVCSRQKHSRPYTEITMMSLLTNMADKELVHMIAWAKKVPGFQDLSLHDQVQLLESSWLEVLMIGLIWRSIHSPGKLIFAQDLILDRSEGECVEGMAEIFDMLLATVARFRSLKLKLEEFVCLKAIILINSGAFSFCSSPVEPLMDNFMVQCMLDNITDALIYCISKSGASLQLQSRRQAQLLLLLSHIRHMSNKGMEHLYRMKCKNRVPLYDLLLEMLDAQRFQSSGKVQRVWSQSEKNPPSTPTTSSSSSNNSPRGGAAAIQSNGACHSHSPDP
# Method in brief: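 Trans-activation readout: transfected zebrafish ER-Gal4 drives a UAS reporter in human HepG2 liver cells. After 24 h compound exposure (medium containing 3 nM 6-alpha-fluorotestosterone), induced reporter transcripts were quantified by RT-PCR with capillary electrophoresis, relative to DMSO.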
# [5] = system: zebrafish Estrogen Receptor (ESR2B), gene 317733; assay: ATG_zfER2b_XSP1: Attagene TRANS-FACTORIAL Multi-Species (XSP1) HepG2 Assay for zebrafish Estrogen Receptor (ESR2B) (AID 2283773)
# Method in brief: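 Medium contained 3 nM 6-alpha-fluorotestosterone. Reporter mRNA induction by exogenous zebrafish ER2b-Gal4 chimera was read 24 h post-dose in transiently transfected HepG2 cells, using RT-PCR, fluorescent labelling, HpaI digestion and capillary electrophoresis.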
# [6] = system: frog Estrogen Receptor (ESR2), gene 100174814; assay: ATG_frER2_XSP1: Attagene TRANS-FACTORIAL Multi-Species (XSP1) HepG2 Assay for frog Estrogen Receptor (ESR2) (AID 2283774)
# Method in brief: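 Reporter mRNA from a multiplexed TRANS system, measured by RT-PCR with fluorescent labelling and capillary electrophoresis, 24 hours after chemical exposure. Human HepG2 liver cells carried exogenous frog ER-Gal4 chimera; medium included 3 nM 6-alpha-fluorotestosterone; increases versus DMSO analysed.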
# [7] = system: frog Estrogen Receptor (ESR1), gene 398734; assay: ATG_frER1_XSP1: Attagene TRANS-FACTORIAL Multi-Species (XSP1) HepG2 Assay for frog Estrogen Receptor (ESR1) (AID 2283777)
# Method in brief: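 HepG2 cells transiently transfected with GAL4-UAS reporter units and frog ER–Gal4 chimera were dosed for 24 h with 3 nM 6-alpha-fluorotestosterone present. Reporter mRNA was measured by RT-PCR and capillary electrophoresis; gain of signal fitted versus DMSO.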
# [8] = system: zebrafish Estrogen Receptor (ESR2A), gene 317734; assay: ATG_zfER2a_XSP1: Attagene TRANS-FACTORIAL Multi-Species (XSP1) HepG2 Assay for zebrafish Estrogen Receptor (ESR2A) (AID 2283778)
# Method in brief: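 Reporter transcripts were quantified by RT-PCR, 6-FAM labelling, HpaI digestion and capillary electrophoresis after 24 h dosing. The cells were HepG2 transiently carrying a zebrafish ER2a–Gal4 construct plus multiplexed UAS reporters; medium contained 3 nM 6-alpha-fluorotestosterone.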
# [9] = biological target: chicken Estrogen Receptor (ESR1), ESR1 (gene 396099) (UniProt P06212); assay: ATG_chERa_XSP1: Attagene TRANS-FACTORIAL Multi-Species (XSP1) HepG2 Assay for chicken Estrogen Receptor (ESR1) (AID 2283779)
# chicken Estrogen Receptor (ESR1), ESR1 (gene 396099), sequence (P06212 whole entry, looked up, the tested form may be a part): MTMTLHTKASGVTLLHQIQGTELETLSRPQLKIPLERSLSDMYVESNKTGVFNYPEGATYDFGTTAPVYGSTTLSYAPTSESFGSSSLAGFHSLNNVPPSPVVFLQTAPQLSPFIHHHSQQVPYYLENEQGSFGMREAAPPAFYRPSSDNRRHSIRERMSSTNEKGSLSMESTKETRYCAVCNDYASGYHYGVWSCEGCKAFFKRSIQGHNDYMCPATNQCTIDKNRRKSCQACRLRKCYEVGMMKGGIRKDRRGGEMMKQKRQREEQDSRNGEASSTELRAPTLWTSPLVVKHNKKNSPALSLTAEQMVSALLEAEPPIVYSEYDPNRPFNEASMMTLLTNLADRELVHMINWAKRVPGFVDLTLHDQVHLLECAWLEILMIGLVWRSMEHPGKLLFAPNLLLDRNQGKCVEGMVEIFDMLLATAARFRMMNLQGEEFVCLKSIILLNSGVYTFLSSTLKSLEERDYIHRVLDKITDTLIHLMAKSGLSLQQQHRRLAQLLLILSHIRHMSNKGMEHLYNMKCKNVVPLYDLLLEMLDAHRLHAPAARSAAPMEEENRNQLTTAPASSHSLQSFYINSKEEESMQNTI
# Method in brief: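 Trans-activation of an exogenous chicken ERα–Gal4 chimera read as reporter transcript (RT-PCR, fluorescent labeling, capillary electrophoresis) after 24 h compound exposure of transfected HepG2; medium held 3 nM 6-alpha-fluorotestosterone. Positive-direction fit against DMSO.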
# [10] = ArunA_CellTiter_hNP: Viability Assessment in the ArunA Biomedical's Oris Neural Crest (hNC) Cell Migration Assay (AID 2283753)
# Method in brief: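 Viability read with CellTiter 96 Aqueous One after 72 h chemical exposure of human hNP1 neuroprogenitors, which were plated on Matrigel in LIF/bFGF medium 16 h beforehand. Endpoint fitted in positive direction relative to DMSO.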
# [11] = ArunA_Migration_hNC: ArunA Biomedical's Oris Neural Crest (hNC) Cell Migration Assay (AID 2283755)
# Method in brief: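 Calcein-AM fluorescence (ex494 nm/em 517 nm) in the stopper-defined detection zone quantifies migration of hNC cells after 72 h chemical exposure; 60,000 cells/well plated on Matrigel with LIF and bFGF, 16 h pre-incubation. DMSO baseline.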
# [12] = ArunA_NOG_NeuriteLength: ArunA Biomedical's Neurite Outgrowth (NOG) Assay for Neurite Length (AID 2283757)
# Method in brief: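 Total neurite length per neuron, from traced βIII-tubulin-labelled processes longer than 10 um on viable Hoechst-gated cells, was scored as decrease from DMSO. Cells were hESC (H9)-derived neurons given 48 h chemical exposure immediately after seeding.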
# [13] = ArunA_NOG_NeuritesPerNeuron: ArunA Biomedical's Neurite Outgrowth (NOG) Assay for Neurites Per Neuron (AID 2283758)
# Method in brief: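 Differentiated human H9-derived neurons exposed to chemicals for 48 h from seeding, then stained with Hoechst and βIII-tubulin/DyLight 488. Automated imaging counted neurites (processes >10 um) per valid neuron; loss of signal versus DMSO scored.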
# [14] = system: chicken Androgen Receptor (AR), gene 422165; assay: ATG_chAR_XSP1: Attagene TRANS-FACTORIAL Multi-Species (XSP1) HepG2 Assay for chicken Androgen Receptor (AR) (AID 2283768)
# Method in brief: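 Reporter mRNA read by RT-PCR with fluorescent labelling and capillary electrophoresis 24 h after chemical dosing of transiently transfected HepG2 cells. Chicken AR-Gal4 chimera, partially stimulated with 3 nM 6-alpha-fluorotestosterone; activity fitted upward relative to DMSO.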
# [15] = system: frog Androgen Receptor (AR), gene 399456; assay: ATG_frAR_XSP1: Attagene TRANS-FACTORIAL Multi-Species (XSP1) HepG2 Assay for frog Androgen Receptor (AR) (AID 2283770)
# Protocol: ATG_XSP1_multi-species_TRANS is a cell-based, multiplexed assay created by modifying the existing Attagene TRANS-FACTORIAL system to include a panel of nuclear receptors from some or all the following species: human (Homo sapiens), mouse (Mus musculus), frog (Xenopus laevis), zebrafish (Danio rerio), chicken (Gallus gallus), and turtle (Chrysemys picta). The ECOTOX-FACTORIAL format uses HepG2, a human liver cell line, with measurements taken at 24 hours after chemical dosing in a 24-well plate. Xsp1 included 3 nM 6-alpha-fluorotestosterone to partially stimulate the androgen receptor.ATG_frAR_XSP1 is one of 29 assay components measured or calculated from the ATG_XSP1_multi-species_TRANS assay. It is designed to make measurements of mRNA induction, a form of inducible reporter, as detected with fluorescence intensity signals by Reverse transcription polymerase chain reaction (RT-PCR) and Capillary electrophoresis technology.The assay endpoint ATG_frAR_XSP1 was analyzed in the positive analysis fitting direction relative to DMSO as the negative control and baseline of activity. […] Furthermore, this assay endpoint can be referred to as a primary readout, because this assay has produced multiple assay endpoints where this one serves a reporter gene function. […]
# [16] = system: zebrafish Androgen Receptor (AR), gene 100005148; assay: ATG_zfAR_XSP1: Attagene TRANS-FACTORIAL Multi-Species (XSP1) HepG2 Assay for zebrafish Androgen Receptor (AR) (AID 2283771)
# Method in brief: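 Gain-of-signal versus DMSO was measured as reporter transcripts quantified by RT-PCR, fluorescent labelling and capillary electrophoresis after 24 h chemical exposure. The cells were HepG2 expressing a chimeric zebrafish AR-GAL4, co-stimulated with 3 nM 6-alpha-fluorotestosterone.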
compound,measurement,setting,value
COc1cc(C(=O)NC2CCN(C)CC2)ccc1Nc1ncc2c(n1)N(C1CCCC1)CC(F)(F)C(=O)N2C,outcome,[1],inactive
same,AC50,[2],0.00301 µM (active)
same,AC50,[3],0.00297 µM (active)
CC(=O)N1CCN(c2ccc(OC[C@H]3CO[C@](Cn4ccnc4)(c4ccc(Cl)cc4Cl)O3)cc2)CC1,outcome,[1],inactive
same,AC50,[2],29.2 µM (active)
same,AC50,[3],32.4 µM (active)
CN(C)c1ccc(C(=C2C=CC(=[N+](C)C)C=C2)c2ccc(N(C)C)cc2)cc1,AC50,[1],3.03 µM (active)
same,AC50,[2],0.281 µM (active)
same,AC50,[3],0.161 µM (active)
CCCOC(=O)c1cc(O)c(O)c(O)c1,outcome,[1],inactive
same,AC50,[2],50 µM (active)
same,AC50,[3],31.4 µM (active)
C[C@]12CC[C@@H]3c4ccc(O)cc4CC[C@H]3[C@@H]1CC[C@H]2O,outcome,[1],inactive
same,AC50,[2],90.7 µM (active)
same,AC50,[3],84.1 µM (active)
C[C@]12CC[C@@H]3c4ccc(O)cc4CC[C@H]3[C@@H]1CCC2=O,AC50,[4],0.0145 µM (active)
same,AC50,[5],0.00305 µM (active)
same,AC50,[6],0.00632 µM (active)
same,outcome,[2],inactive
same,AC50,[3],71.6 µM (active)
same,outcome,[3],inactive
same,AC50,[7],0.00311 µM (active)
same,AC50,[8],0.00383 µM (active)
same,AC50,[9],0.00508 µM (active)
CO[C@H]1/C=C/O[C@@]2(C)Oc3c(C)c(O)c4c(O)c(c(/C=N/N5CCN(C)CC5)c(O)c4c3C2=O)NC(=O)/C(C)=C\C=C\[C@H](C)[C@H](O)[C@@H](C)[C@@H](O)[C@@H](C)[C@H](OC(C)=O)[C@@H]1C,AC50,[1],22.6 µM (active)
O=c1c(-c2ccc(O)cc2)coc2cc(O)cc(O)c12,AC50,[1],7.86 µM (active)
same,AC50,[2],62.9 µM (active)
same,AC50,[3],28.8 µM (active)
CC(C)(c1cc(Br)c(O)c(Br)c1)c1cc(Br)c(O)c(Br)c1,outcome,[10],inactive
same,outcome,[11],inactive
same,outcome,[12],inactive
same,outcome,[13],inactive
same,outcome,[1],inactive
same,outcome,[14],inactive
same,outcome,[15],inactive
same,outcome,[16],inactive
same,outcome,[5],inactive
same,AC50,[6],11.8 µM (active)
same,AC50,[2],25 µM (active)
same,AC50,[3],24.3 µM (active)
same,outcome,[7],inactive
same,outcome,[8],inactive
same,outcome,[9],inactive
O=C(O)Cc1cc(I)c(Oc2ccc(O)c(I)c2)c(I)c1,outcome,[1],inactive
same,AC50,[2],22 µM (active)
same,AC50,[3],20.3 µM (active)
CCO[Si](CCCNC(N)=O)(OCC)OCC,outcome,[2],inactive
same,outcome,[3],inactive
O=C1O[C@H]([C@@H](O)CO)C(O)=C1O,outcome,[1],inactive
same,outcome,[2],inactive
same,outcome,[3],inactive
CCCC(=O)OCCC(C)C,outcome,[2],inactive
